# Experimental data from ChEMBL document CHEMBL3988442, “University of Dundee, Small-Polar-MMV Screening Library” (2021).
# The whole screen tested about 85,000 compounds, of which about 440 (0.52%) showed an effect of 50% or more. Many of the other results were omitted from the sample, so strong results are more common in it than they were.
# Test: In vitro enzyme assay to detect hydrolysis of chlorophenol red-beta-D-[…] directly proportional to the number of Toxoplasma stably expressing beta-galactosidase
# Type: functional, organism-based, Toxoplasma gondii
# Design: scale not given: in the data most compounds retested in dose-response had high values
SMILES,Percent Effect (50 µM),Percent Effect (10 µM)
CC(Cn1cccn1)NC(=O)c1cncc(Br)c1 (stereo not given),6.883%,–
NCCc1cc(-c2ccncc2)[nH]n1,52.85%,–
CCC(=O)NC1CCCN(Cc2ccc(NC(C)=O)cc2)C1 (stereo not given),–,8.052%
O=C(c1ccc(F)cc1)C(O)O,0.6979%,–
O=S(=O)(NC1CC1)C1CCN(CCc2ccccn2)C1 (stereo not given),5.549%,–
NC(=O)Cc1ccc(-c2ccc(C(N)=O)c(Cl)c2)cc1,-4.393%,–
O=C(CCCNC(=O)C1CCCO1)Nc1ccc(Cl)cc1 (stereo not given),–,23.23%
CCNc1ncc2c(n1)CN(c1ccc(OC(F)(F)F)cc1)C2=O,–,64.71%
O=C(c1cnsn1)N1CCN(C2CC2)C(=O)C1,91.53%,–
O=C(O)C(F)(F)F.O=C1COC2(CCN(Cc3nccs3)CC2)CN1c1ccccc1,–,-19.73%
Cc1ccccc1CC(=O)NCC(F)(F)F,-13.95%,–
Fc1ccc(CN2CCCC2Cn2cccn2)c2ncccc12 (stereo not given),–,4.2%
Cc1nn(C)c2c(=O)n(CC(=O)Nc3cc(Cl)cc(Cl)c3)nnc12,–,-3.347%
CNCc1ccc(N(C)C)nc1,-20.16%,–
CCCn1ncc(-c2ccnc(N[C@@H]3C[C@@H]4CC[C@H]3C4)n2)c1C,–,55.29%
O=C(c1cnsn1)N1CC=C(c2ccccc2)CC1,3.694%,–
COc1ccc2[nH]c(N3CCOCC3)nc2c1,4.618%,–
CC(=O)C1CN(C(=O)OC(C)(C)C)CCO1 (stereo not given),-6.486%,–
Cc1cccc(NC(=O)NC2CCN(C)CC2)c1,-9.939%,–
Cc1ccc(C(=O)NCCCN2CCCC2)cc1,3.9%,–

SMILES,Percent Effect (50 µM),Percent Effect (10 µM)
CCCn1nc2c(cc1=O)CN(c1ncnc3ccsc13)CC2,–,-2.045%
c1cc(-c2nnc3sc(CCN4CCCC4)nn23)ccn1,–,-1.928%
CCCc1nc2c(c(C)c(C)n2Cc2ccncc2)c(N)c1CC,–,-0.599%
CCOc1ncccc1C(=O)N1CCC(COC)C1 (stereo not given),-5.58%,–
CCn1ncnc1C(C)NC(=O)c1cc(Cl)ccc1F (stereo not given),1.166%,–
COc1ccc(CN)c(F)c1,0.131%,–
CCCc1cc(C(=O)N2CCOC(C(F)(F)F)C2)no1 (stereo not given),-10.86%,–
Cn1cc(C(O)CN)cn1 (stereo not given),1.018%,–
O=C1COCC(Cc2ccccc2)N1 (stereo not given),-23.94%,–
COc1ccc(NC(=O)c2cncc(C)c2)cc1CO,-7.73%,–
CCC(C(=O)Nc1ccc(C)cc1)N(C)C (stereo not given),-1.57%,–
Cc1ccc(Br)c(NCC(=O)N2CCOCC2)c1,6.776%,–
O=C(c1ccc(COc2ccc(Cl)cc2)o1)N1N=CCC1(O)C(F)(F)F (stereo not given),–,95.68%
CCOc1ccc(NC(=O)NC2CCS(=O)(=O)C2)cc1 (stereo not given),3.188%,–
O=C(c1cc(C2CC2)n[nH]1)N1CCC2(CCCO2)CC1,64.63%,–
COCCCOC1CN(C(=O)c2cc(F)ccc2C)C1,0.2477%,–
c1ccc(COCCc2noc(C3CNC3)n2)cc1,62.37%,–
Cc1c(-c2nc(-c3cccc(CN4CCOCC4)c3)no2)cnn1C,–,8.571%
CC(C)CC(C)CN1CCN(CCS(C)(=O)=O)CC1 (stereo not given),-18.72%,–
CN(Cc1ccccc1)C1(CN)CCC1,-8.467%,–

SMILES,Percent Effect (50 µM),Percent Effect (10 µM)
COCc1ccccc1C(=O)N1CCCC(c2cc(C)[nH]n2)C1 (stereo not given),–,-0.6285%
COC[C@@H]1CCC[C@@]12CN(Cc1ccc(C)s1)CCO2.O=C(O)C(F)(F)F,–,74.98%
COc1ccc(C(=O)NCc2cnn(C)c2C)o1,-4.523%,–
CCCN1CCC(C(N)=O)CC1,-22.14%,–
Cn1cc(S(N)(=O)=O)c(C(F)(F)F)n1,17.97%,–
Cc1nn(C)c2c(=O)n(Cc3ccc(C#N)cc3)nnc12,–,39.12%
Cc1nc([C@H]2CCCN2)cs1,52.58%,–
Cc1ccc(Cn2cc(Br)c(NS(C)(=O)=O)n2)cc1,–,20%
COCCC1(CO)CCCN(CC(N)=O)C1 (stereo not given),0.1422%,–
Cc1ccc(C(=O)Nc2c(C(=O)N(C)C)nn(C)c2C)cc1C,–,61.35%
CCCS(=O)(=O)N1CCC(NC(=O)c2cc3ccccc3s2)CC1,–,4.884%
COCCCNC(=O)Nc1cnn(C)c1,3.712%,–
CC1CCC(N2Cc3nc(N)ncc3C2=O)CC1 (stereo not given),–,-0.06734%
CCOc1c(OC)cc(CN)cc1OC,-2.331%,–
Cc1ccc(C(=O)Nc2cc(C(C)C)n[nH]2)cn1,–,-1.588%
CC(=O)c1c(C)nn(CC(=O)Nc2ccc(F)cc2)c1C,–,19.31%
O=C(NCC(O)C1CC1)c1cccnc1C(F)(F)F (stereo not given),-5.668%,–
Cn1ccc2ccc(NS(=O)(=O)C3CC3)cc2c1=O,65.83%,–
CNC(=O)CN1CCC(NC(=O)c2cccs2)CC1,-6.649%,–
Nc1ccnn1-c1ccccn1,-4.085%,–
